Results: the supplement of paper PMC8728848
Only a selection was taken, and the strongest signals are over-represented in it overall.

Key:
Assay in all cases: glycan array binding signal (z-score within array); higher = stronger binding
Conditions in all cases: glycan notation: IUPAC condensed, linker removed
[1] = biological target: Fuc(a1-2)Gal(b1-3)GlcNAc(b1-3)[Fuc(a1-2)Gal(b1-3)GlcNAc(b1-6)]GalNAc
Procedure, shortened: (§1)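 The Consortium for Functional Glycomics database supplied 3228 glycan arrays, of which those lacking an available protein sequence were dropped. The binding signal, a within-array Z-score, was averaged across arrays of the same protein sequence and across linkers. Negative scores can be read as non-binding.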

[2] = biological target: Fuc(a1-2)Gal(b1-4)Fuc(a1-3)]GlcNAc(b1-2)Man(a1-3)[Fuc(a1-2)Gal(b1-4)[Fuc(a1-3)]GlcNAc(b1-2)Man(a1-6)]Man(b1-4)GlcNAc(b1-4)GlcNAc
Procedure, shortened: as §1

[3] = biological target: Fuc(a1-2)Gal(b1-4)GlcNAc(b1-2)Man(a1-3)[Fuc(a1-2)Gal(b1-4)GlcNAc(b1-2)Man(a1-6)]Man(b1-4)GlcNAc(b1-4)GlcNAc
Procedure, shortened: as §1

[4] = biological target: Fuc(a1-2)Gal(b1-4)[Fuc(a1-3)]GlcNAc(b1-2)Man(a1-3)[Fuc(a1-2)Gal(b1-4)[Fuc(a1-3)]GlcNAc(b1-2)Man(a1-6)]Man(b1-4)GlcNAc(b1-4)[Fuc(a1-6)]GlcNAc
Procedure, shortened: as §1

[5] = biological target: Fuc(a1-2)Gal(b1-4)[Fuc(a1-3)]GlcNAc(b1-3)Gal(b1-4)[Fuc(a1-3)]GlcNAc
Procedure, shortened: as §1

[6] = biological target: Fuc(a1-2)[Gal(a1-3)]Gal(b1-3)GalNAc(b1-3)Gal(a1-4)Gal(b1-4)Glc
Procedure, shortened: as §1

[7] = biological target: Fuc(a1-2)[Gal(a1-3)]Gal(b1-4)Glc
Procedure, shortened: as §1

[8] = biological target: Fuc(a1-2)[Gal(a1-3)]Gal(b1-4)[Fuc(a1-3)]Glc
Procedure, shortened: as §1

[9] = biological target: Fuc(a1-2)[GalNAc(a1-3)]Gal
Procedure, shortened: as §1

[10] = biological target: Fuc(a1-2)[GalNAc(a1-3)]Gal(b1-3)GlcNAc(b1-3)GalNAc
Procedure, shortened: as §1

[11] = biological target: Fuc(a1-2)[GalNAc(a1-4)]Gal(b1-4)GlcNAc
Procedure, shortened: as §1

[12] = biological target: Fuc(a1-3)[Gal(b1-4)]GlcNAc(b1-3)Gal(b1-4)[Fuc(a1-3)]GlcNAc
Procedure, shortened: as §1

[13] = biological target: Gal(b1-3)GalNAc(b1-3)Gal(a1-4)Gal(b1-4)Glc
Procedure, shortened: as §1

[14] = biological target: Gal(b1-3)GlcNAc(b1-3)Gal(b1-4)Glc
Procedure, shortened: as §1

[15] = biological target: Gal(b1-3)[Fuc(a1-4)]GlcNAc(b1-2)Man(a1-3)[Gal(b1-3)[Fuc(a1-4)]GlcNAc(b1-2)Man(a1-6)]Man(b1-4)GlcNAc(b1-4)[Fuc(a1-6)]GlcNAc
Procedure, shortened: as §1

[16] = biological target: Gal(b1-4)GlcNAc(b1-3)Gal(b1-4)Glc
Procedure, shortened: as §1

[17] = biological target: Gal(b1-4)GlcNAc(b1-3)Gal(b1-4)GlcNAc(b1-2)[Gal(b1-4)GlcNAc(b1-3)Gal(b1-4)GlcNAc(b1-6)]Man(a1-6)[Gal(b1-4)GlcNAc(b1-3)Gal(b1-4)GlcNAc(b1-2)Man(a1-3)]Man(b1-4)GlcNAc(b1-4)[Fuc(a1-6)]GlcNAc
Procedure, shortened: as §1

[18] = biological target: Gal(b1-4)GlcNAc(b1-3)Gal(b1-4)GlcNAc(b1-3)Gal(b1-4)GlcNAc(b1-3)Gal(b1-4)GlcNAc(b1-2)[Gal(b1-4)GlcNAc(b1-3)Gal(b1-4)GlcNAc(b1-3)Gal(b1-4)GlcNAc(b1-3)Gal(b1-4)GlcNAc(b1-6)]Man(a1-6)[Gal(b1-4)GlcNAc(b1-3)Gal(b1-4)GlcNAc(b1-3)Gal(b1-4)GlcNAc(b1-3)Gal(b1-4)GlcNAc(b1-2)Man(a1-3)]Man(b1-4)GlcNAc(b1-4)[Fuc(a1-6)]GlcNAc
Procedure, shortened: as §1

[19] = biological target: Gal(b1-4)GlcNAc(b1-3)Gal(b1-4)GlcNAc(b1-3)Gal(b1-4)GlcNAc(b1-3)Gal(b1-4)GlcNAc(b1-3)Gal(b1-4)GlcNAc(b1-2)[Gal(b1-4)GlcNAc(b1-3)Gal(b1-4)GlcNAc(b1-3)Gal(b1-4)GlcNAc(b1-3)Gal(b1-4)GlcNAc(b1-3)Gal(b1-4)GlcNAc(b1-6)]Man(a1-6)[Gal(b1-4)GlcNAc(b1-3)Gal(b1-4)GlcNAc(b1-3)Gal(b1-4)GlcNAc(b1-3)Gal(b1-4)GlcNAc(b1-3)Gal(b1-4)GlcNAc(b1-2)Man(a1-3)]Man(b1-4)GlcNAc(b1-4)[Fuc(a1-6)]GlcNAc
Procedure, shortened: as §1

[20] = biological target: Gal(b1-4)GlcNAc(b1-3)[Fuc(a1-3)GlcNAc(b1-6)]Gal(b1-4)Glc
Procedure, shortened: as §1

Gal6P(b1-4)GlcNAc = biological target: Gal6P(b1-4)GlcNAc
Procedure, shortened: as §1

Gal6S(b1-4)GlcNAc6S = biological target: Gal6S(b1-4)GlcNAc6S
Procedure, shortened: as §1

[21] = biological target: GalNAc(b1-3)Gal(a1-6)Gal(b1-4)Glc
Procedure, shortened: as §1

GalNAc(b1-4)GlcNAc = biological target: GalNAc(b1-4)GlcNAc
Procedure, shortened: as §1

[22] = biological target: GalNAc(b1-4)GlcNAc(b1-2)Man
Procedure, shortened: as §1

[23] = biological target: GalNAc(b1-4)GlcNAc(b1-3)GalNAc(b1-4)GlcNAc
Procedure, shortened: as §1

Glc(b1-4)Glc = biological target: Glc(b1-4)Glc
Procedure, shortened: as §1

[24] = biological target: GlcNAc(a1-4)Gal(b1-4)GlcNAc
Procedure, shortened: as §1

[25] = biological target: GlcNAc(a1-4)Gal(b1-4)GlcNAc(b1-3)Gal(b1-4)Glc
Procedure, shortened: as §1

[26] = biological target: GlcNAc(a1-4)Gal(b1-4)GlcNAc(b1-3)Gal(b1-4)GlcNAc(b1-3)Gal(b1-4)GlcNAc
Procedure, shortened: as §1

[27] = biological target: GlcNAc(b1-3)Gal(b1-4)GlcNAc(b1-2)Man(a1-3)[GlcNAc(b1-3)Gal(b1-4)GlcNAc(b1-2)Man(a1-6)]Man(b1-4)GlcNAc(b1-4)[Fuc(a1-6)]GlcNAc
Procedure, shortened: as §1

[28] = biological target: GlcNAc(b1-3)Gal(b1-4)GlcNAc(b1-3)Gal(b1-4)GlcNAc
Procedure, shortened: as §1

[29] = biological target: GlcNAc(b1-3)Gal(b1-4)GlcNAc(b1-3)GalNAc
Procedure, shortened: as §1

[30] = biological target: GlcNAc(b1-4)GlcNAc(b1-4)GlcNAc
Procedure, shortened: as §1

[31] = biological target: GlcNAc(b1-4)GlcNAc(b1-4)GlcNAc(b1-4)GlcNAc(b1-4)GlcNAc
Procedure, shortened: as §1

[32] = biological target: GlcNAc(b1-4)GlcNAc(b1-4)GlcNAc(b1-4)GlcNAc(b1-4)GlcNAc(b1-4)GlcNAc
Procedure, shortened: as §1

[33] = biological target: Neu5Ac(a2-3)Gal(b1-4)GlcNAc(b1-2)Man
Procedure, shortened: as §1

[34] = biological target: Neu5Ac(a2-3)Gal(b1-4)GlcNAc(b1-3)Gal(b1-4)GlcNAc(b1-3)GalNAc
Procedure, shortened: as §1

[35] = biological target: Neu5Ac(a2-3)Gal(b1-4)GlcNAc(b1-3)Gal(b1-4)GlcNAc(b1-3)[Neu5Ac(a2-3)Gal(b1-4)GlcNAc(b1-3)Gal(b1-4)GlcNAc(b1-6)]GalNAc
Procedure, shortened: as §1

[36] = biological target: Neu5Ac(a2-6)Gal(b1-4)GlcNAc(b1-2)[Neu5Ac(a2-6)Gal(b1-4)GlcNAc(b1-4)]Man(a1-3)[GlcNAc(b1-4)][Neu5Ac(a2-6)Gal(b1-4)GlcNAc(b1-2)[Neu5Ac(a2-6)Gal(b1-4)GlcNAc(b1-6)]Man(a1-6)]Man(b1-4)GlcNAc(b1-4)GlcNAc
Procedure, shortened: as §1

[37] = biological target: Neu5Ac(a2-6)Gal(b1-4)GlcNAc(b1-3)Gal(b1-4)GlcNAc(b1-6)[Gal(b1-3)]GalNAc
Procedure, shortened: as §1

[38] = biological target: Neu5Ac(a2-6)Gal(b1-4)GlcNAc(b1-6)GalNAc
Procedure, shortened: as §1

[39] = biological target: Neu5Ac(a2-6)Gal(b1-4)GlcNAc6S
Procedure, shortened: as §1

[40] = biological target: Neu5Ac(a2-6)GlcNAc(b1-4)GlcNAc(b1-4)GlcNAc
Procedure, shortened: as §1

[41] = biological target: Neu5Ac(a2-8)Neu5Ac(a2-8)Neu5Ac(a2-3)Gal(b1-4)Glc
Procedure, shortened: as §1

Neu5Gc(a2-6)GalNAc = biological target: Neu5Gc(a2-6)GalNAc
Procedure, shortened: as §1

B1: WGA (Triticum vulgare) (protein)
chain: QRCGEQGSNMECPNNLCCSQYGYCGMGGDYCGKGCQNGACWTSKRCGSQAGGATCPNNHCCSQYGHCGFGAEYCGAGCQGGPCRADIKCGSQSGGKLCPNNLCCSQWGFCGLGSEFCGGGCQSGACSTDKPCGKDAGGRVCTNNYCCSKWGSCGIGPGYCGAGCQSGGCDAVFAGAITANSTLLAE
glycan array binding signal (z-score) [1]: -0.344
glycan array binding signal (z-score) [2]: -0.173
glycan array binding signal (z-score) [3]: -0.197
glycan array binding signal (z-score) [4]: -0.297
glycan array binding signal (z-score) [5]: -0.365
glycan array binding signal (z-score) [6]: -0.364
glycan array binding signal (z-score) [7]: -0.359
glycan array binding signal (z-score) [8]: -0.309
glycan array binding signal (z-score) [9]: -0.082
glycan array binding signal (z-score) [10]: -0.299
glycan array binding signal (z-score) [11]: 3
glycan array binding signal (z-score) [12]: -0.381
glycan array binding signal (z-score) [13]: -0.328
glycan array binding signal (z-score) [14]: -0.373
glycan array binding signal (z-score) [15]: -0.172
glycan array binding signal (z-score) [16]: -0.341
glycan array binding signal (z-score) [17]: -0.132
glycan array binding signal (z-score) [18]: 0.022
glycan array binding signal (z-score) [19]: 0.244
glycan array binding signal (z-score) [20]: -0.275
glycan array binding signal (z-score) (Gal6P(b1-4)GlcNAc): -0.418
glycan array binding signal (z-score) (Gal6S(b1-4)GlcNAc6S): -0.371
glycan array binding signal (z-score) [21]: -0.316
glycan array binding signal (z-score) (GalNAc(b1-4)GlcNAc): 2.78
glycan array binding signal (z-score) [22]: 2.71
glycan array binding signal (z-score) [23]: 2.8
glycan array binding signal (z-score) (Glc(b1-4)Glc): -0.351
glycan array binding signal (z-score) [24]: 2.77
glycan array binding signal (z-score) [25]: 2.56
glycan array binding signal (z-score) [26]: 3.16
glycan array binding signal (z-score) [27]: 1.15
glycan array binding signal (z-score) [28]: 1.71
glycan array binding signal (z-score) [29]: -0.359
glycan array binding signal (z-score) [30]: 3.8
glycan array binding signal (z-score) [31]: 5.62
glycan array binding signal (z-score) [32]: 5.15
glycan array binding signal (z-score) [33]: -0.304
glycan array binding signal (z-score) [34]: -0.353
glycan array binding signal (z-score) [35]: -0.001
glycan array binding signal (z-score) [36]: -0.366
glycan array binding signal (z-score) [37]: -0.248
glycan array binding signal (z-score) [38]: -0.307
glycan array binding signal (z-score) [39]: -0.359
glycan array binding signal (z-score) [40]: 3.14
glycan array binding signal (z-score) [41]: -0.35
glycan array binding signal (z-score) (Neu5Gc(a2-6)GalNAc): -0.324
